Test results published in PubChem BioAssay (Tox21).
Records with an inconclusive call do not appear. A call without a number means that no potency is given here. A number with no mark means an inactive call. Activity calls are given as the source filed them. Calls come from the whole dose curve; as a rule, active = well fitted cell-killing curve with a large enough effect in the repeat runs; inconclusive = weak or mixed curves, or effect the other way; inactive = flat fitted curve, though single readings scatter.

Key:
[1] = cAMP Responsive Elements (CRE) small molecule antagonists, cell-based qHTS assay: qHTS cell viability counter screen (AID 2060913); note: nearly all actives have a fitted effect of over 40% in size
Outline: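 Steps: cells plated and held 18 hrs at 37 C/5% CO2; compounds and NKH477 (0.25 uM final) added; 3 hrs incubation; reporter substrate read; CellTiter-Glo added to measure cytotoxicity by luminescence.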

[2] = cAMP Responsive Elements (CRE) small molecule agonists, cell-based qHTS assay: qHTS cell viability counter screen (AID 2060914); note: nearly all actives have a fitted effect of over 50% in size
Outline: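 In the same wells as the reporter read, viability of CRE-bla HEK 293T cells was quantified by CellTiter-Glo luminescence after a 3 h compound exposure.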
Potency is the fitted concentration of half-maximal effect.

| Structure (SMILES) | Potency [1] | Potency [2] | viability change, negative = cytotoxic [1] | activity change, negative = cytotoxicity [2] |
| --- | --- | --- | --- | --- |
| C[N+](C)(C)CCCCCCCCCC[N+](C)(C)C | inactive | inactive | – | – |
| CC(C)c1ccc(S(=O)(=O)O)cc1 | inactive | inactive | – | – |
| O=C(O)CCCCC1CCSS1 (stereo unspecified) | inactive | inactive | – | – |
| COC(=O)C1=C(C)NC(C)=C(C(=O)OC(C)(C)CN(C)CCC(c2ccccc2)c2ccccc2)C1c1cccc([N+](=O)[O-])c1 (stereo unspecified) | inactive | inactive | – | – |
| Nc1ncnc2c1ncn2Cc1c(F)cccc1Cl | inactive | inactive | – | – |
| CC/C=C\CCOC(C)OCC (stereo unspecified) | inactive | inactive | – | – |
| c1ccc(SSc2ccccc2)cc1 | inactive | inactive | – | – |
| COc1ccc(CCC(=O)c2c(O)cc(O[C@@H]3O[C@H](CO)[C@@H](O)[C@H](O)[C@H]3O[C@@H]3O[C@@H](C)[C@H](O)[C@@H](O)[C@H]3O)cc2O)cc1O | inactive | inactive | – | – |
| Nc1cccc([N+](=O)[O-])c1 | inactive | inactive | – | – |
| O=C(C(=O)c1ccc(Br)cc1)c1ccc(Br)cc1 | – | – | -3.96% [at 18.9 µM] | -3.4% [at 18.9 µM] |
| CN(C)Cc1cc(CN(C)C)c(O)c(CN(C)C)c1 | inactive | inactive | – | – |
| CC(C)(C)NCC(O)COc1cccc2c1C[C@H](O)[C@H](O)C2 (stereo partly specified) | inactive | inactive | – | – |
| O=S(=O)(O)c1ccc2cc(O)ccc2c1 | inactive | inactive | – | – |
| CC(=O)OC1CCC(C(C)(C)C)CC1 (stereo unspecified) | inactive | inactive | – | – |
| CC1C(C)(C)C2=C(C(=O)CCC2)C1(C)C (stereo unspecified) | inactive | inactive | – | – |
| O=[N+]([O-])c1ccc2nc[nH]c2c1 | inactive | inactive | – | – |
| O=S(=O)(O)c1cc(S(=O)(=O)O)c2c(N=Nc3ccccc3)c(O)ccc2c1 | inactive | inactive | – | – |
| CC1=CC(=O)c2ccccc2C1=O | inactive | inactive | – | – |
| Cc1cc2c(s1)Nc1ccccc1N=C2N1CCN(C)CC1 | inactive | inactive | – | – |
| COC(=O)c1c(C)cc(O)c(C)c1O | inactive | inactive | – | – |
| Nc1ccn([C@H]2CC[C@@H](CO)O2)c(=O)n1 | inactive | inactive | – | – |
| O=C(O)COc1nn(Cc2ccccc2)c2ccccc12 | inactive | inactive | – | – |
| C/C=C(/C(=C/C)c1ccc(O)cc1)c1ccc(O)cc1 | inactive | inactive | – | – |

| Structure (SMILES) | Potency [1] | Potency [2] | viability change, negative = cytotoxic [1] | activity change, negative = cytotoxicity [2] |
| --- | --- | --- | --- | --- |
| COc1cccc2sc(N)nc12 | inactive | inactive | – | – |
| CC(C)C1CCC(C(=O)N[C@H](Cc2ccccc2)C(=O)O)CC1 (stereo partly specified) | inactive | inactive | – | – |
| CC(C)CC(=O)O | inactive | inactive | – | – |
| O=P(c1ccccc1)(c1ccccc1)c1ccccc1 | inactive | inactive | – | – |
| CC(=O)c1cc2ccccc2s1 | inactive | inactive | – | – |
| Oc1cccc2ccccc12 | inactive | inactive | – | – |
| CC(=O)N[C@@H](CCC(N)=O)C(=O)O | inactive | inactive | – | – |
| COC(=O)OC | inactive | inactive | – | – |
| CNCCCCOc1ccccc1Cc1ccccc1 | inactive | inactive | – | – |
| O=C(CCCN1CCN(c2ccc(F)cc2)CC1)NC1c2ccccc2CSc2ccccc21 (stereo unspecified) | inactive | inactive | – | – |
| COc1cc(-c2ccc(N=C=O)c(OC)c2)ccc1N=C=O | inactive | inactive | – | – |
| c1ccc2[nH]ccc2c1 | inactive | inactive | – | – |
| CCCCN(CCCC)CCCC | inactive | inactive | – | – |
| CN1CCC(=C2c3ccccc3CC(=O)c3sccc32)CC1 | inactive | inactive | – | – |
| O=C(NC(Cc1cc(=O)[nH]c2ccccc12)C(=O)O)c1ccc(Cl)cc1 (stereo unspecified) | inactive | inactive | – | – |
| CC(=O)Nc1cc(S(=O)(=O)O)cc2cc(S(=O)(=O)O)c(N=Nc3ccccc3)c(O)c12 | inactive | inactive | – | – |
| Cc1onc(-c2c(Cl)cccc2Cl)c1C(=O)N[C@@H]1C(=O)N2[C@@H]1SC(C)(C)[C@@H]2C(=O)O | inactive | inactive | – | – |
| OCCN1CN(CCO)CN(CCO)C1 | inactive | inactive | – | – |
| CCC(C)(C)CC | inactive | inactive | – | – |
| C[Si]1(C)O[Si](C)(C)O[Si](C)(C)O[Si](C)(C)O1 | inactive | inactive | – | – |
| NO | inactive | inactive | – | – |
| CCc1cccc(CC)c1NC(=O)C(=O)O | inactive | inactive | – | – |
| CC(C)CC(C)CC(C)CC(C)COC(=O)c1ccccc1C(=O)OCC(C)CC(C)CC(C)CC(C)C (stereo unspecified) | inactive | inactive | – | – |

| Structure (SMILES) | Potency [1] | Potency [2] | viability change, negative = cytotoxic [1] | activity change, negative = cytotoxicity [2] |
| --- | --- | --- | --- | --- |
| S=C([S-])NCCNC(=S)[S-].S=C([S-])NCCNC(=S)[S-].[Mn+2].[Zn+2] | inactive | inactive | – | – |
| CC[C@H](C)C(=O)O[C@H]1C[C@H](O)C=C2C=C[C@H](C)[C@H](CC[C@@H](O)C[C@@H](O)CC(=O)O)[C@H]21 | inactive | 5.45 µM (active) | – | – |
| Nc1ccc(S(N)(=O)=O)cc1 | inactive | inactive | – | – |
| COC(=O)[C@@H]1CC2=CC(=O)CC[C@]2(C)[C@@]23O[C@@H]2C[C@@]2(C)[C@@H](CC[C@@]24CCC(=O)O4)[C@H]13 | inactive | inactive | – | – |
| CN(C)CCN(C)CCO | inactive | inactive | – | – |
| OCC(O)[C@@H](O)[C@H](O)[C@H](O)CO[C@H]1O[C@H](CO)[C@@H](O)[C@H](O)[C@H]1O (stereo partly specified) | inactive | inactive | – | – |
| CCC(=O)OCCC(C)CCC=C(C)C (stereo unspecified) | inactive | inactive | – | – |
| c1ccc(CNc2ncnc3nc[nH]c23)cc1 | inactive | inactive | – | – |
| COc1cc(C=O)ccc1OC(=O)C(C)C | inactive | inactive | – | – |
| Cc1ccc(C(C)(C)C)cc1 | inactive | inactive | – | – |
| O=C(O)C(=O)Nc1cccc(-c2nn[nH]n2)c1 | inactive | inactive | – | – |
| CCC(CC)Nc1ccc(C)c(C)c1 | inactive | inactive | – | – |
| C1COC1 | inactive | inactive | – | – |
| CCCCCCC#CC(=O)OC | inactive | inactive | – | – |
| BrC/C=C/CBr | – | – | 15.6% [at 18.9 µM] | 3.61% [at 18.9 µM] |
| NC(=O)c1cnccn1 | inactive | inactive | – | – |
| CC[C@@H]1C[C@H](N(Cc2cc(C(F)(F)F)cc(C(F)(F)F)c2)C(C)=O)c2cc(C(F)(F)F)ccc2N1C(=O)OC(C)C | inactive | inactive | – | – |
| C[N+](C)(C)CCCCCC[N+](C)(C)C | inactive | inactive | – | – |
| CCN(O)CC | inactive | inactive | – | – |
| CC/C(=C(/c1ccc(O)cc1)c1ccc(OCCN(C)C)cc1)c1ccccc1 | 37.6 µM (active) | inactive | – | – |
| O=S(=O)(c1cccc2cnccc12)N1CCCNCC1 | inactive | inactive | – | – |
| [O]=[Mo](=[O])=[O] | – | – | 13.7% [at 18.9 µM] | -14.6% [at 18.9 µM] |
| CN(C)C | inactive | inactive | – | – |

| Structure (SMILES) | Potency [1] | Potency [2] | viability change, negative = cytotoxic [1] | activity change, negative = cytotoxicity [2] |
| --- | --- | --- | --- | --- |
| CCCCCCCCCCO | inactive | inactive | – | – |
| CC(C)CC=O | inactive | inactive | – | – |
| CC1=C(/C=C/C(C)=C/C=C/C(C)=C/C(=O)Nc2ccc(O)cc2)C(C)(C)CCC1 | inactive | inactive | – | – |
| CCCCC/C(=C\c1ccccc1)CO | inactive | inactive | – | – |
| CCCCCCCCCCCCCOP(=O)(O)O | inactive | inactive | – | – |
| COC(=O)/C=C/c1ccccc1 | inactive | inactive | – | – |
| CC(O)CC(C)(C)O (stereo unspecified) | inactive | inactive | – | – |
| CCN1CCC[C@H]1CNC(=O)c1c(O)c(Cl)cc(Cl)c1OC | inactive | inactive | – | – |
| C=CC(=C)CCCC(C)(C)OC(C)=O | inactive | inactive | – | – |
| COc1cc(O)c(C(=O)c2ccccc2)cc1S(=O)(=O)O | inactive | inactive | – | – |
| C=CCc1ccc(O)c(OC)c1 | inactive | inactive | – | – |
| O=C(O)CCC(=O)Nc1ccc(S(=O)(=O)Nc2nccs2)cc1 | inactive | inactive | – | – |
| CC(C)[C@H]1CC[C@@H](C)CC1=O | inactive | inactive | – | – |
| O=C1Nc2ccccc2C1=O | inactive | inactive | – | – |
| C=C(C)C(=O)OCCCCCCCCCCCCC | inactive | inactive | – | – |
| C[C@H]1[C@@H](c2ccccc2)NC(=O)N1C | inactive | inactive | – | – |
| Cc1ccc(S(=O)(=O)NC(=O)NC2CCCCCCC2)cc1 | inactive | inactive | – | – |
| CC(C)=CCCC(C)C=O (stereo unspecified) | inactive | inactive | – | – |
| Cc1cccc(C)n1 | inactive | inactive | – | – |
| CC1CC(=O)NN=C1c1ccc(NCC(C)(C)NCC(O)COc2cc(Cl)ccc2C#N)cc1 (stereo unspecified) | inactive | inactive | – | – |
| CCCN(CCC)c1c([N+](=O)[O-])cc(C(F)(F)F)c(N)c1[N+](=O)[O-] | inactive | 60.9 µM (active) | – | – |
| Cc1ccc(C(C)c2ccc(C)c(C)c2)cc1C | inactive | inactive | – | – |
| CCCCCCCC=O | inactive | inactive | – | – |

| Structure (SMILES) | Potency [1] | Potency [2] | viability change, negative = cytotoxic [1] | activity change, negative = cytotoxicity [2] |
| --- | --- | --- | --- | --- |
| CC[C@@H](CO)NCCN[C@@H](CC)CO | inactive | inactive | – | – |
| NCCNCCO | inactive | inactive | – | – |
| CCCCCCOC(=O)c1ccccc1 | inactive | inactive | – | – |
| C=CC(C)(O)CC/C=C(\C)CC (stereo unspecified) | inactive | inactive | – | – |
| Nc1cc(C(Cl)=C(Cl)Cl)c(S(N)(=O)=O)cc1S(N)(=O)=O | inactive | inactive | – | – |
| CN(C)c1cccc(O)c1 | inactive | inactive | – | – |
| Nc1cc(Cl)c([N+](=O)[O-])cc1O | inactive | inactive | – | – |
| C[Si](C)O[Si](C)(C)O[Si](C)(C)O[Si](C)C | inactive | inactive | – | – |
| CCn1cc(C(=O)O)c(=O)c2cc(F)c(N3CCNCC3)nc21 | inactive | inactive | – | – |
| Nc1ccn([C@H]2CS[C@@H](CO)O2)c(=O)n1 | inactive | inactive | – | – |
| Oc1cn2c(n1)Nc1ccc(Cl)c(Cl)c1C2 | – | – | 7.34% [at 18.9 µM] | -5.61% [at 18.9 µM] |
| O=C1OCc2ccccc21 | inactive | inactive | – | – |
| CC(=O)/C=C/C1=C(C)CCCC1(C)C | inactive | inactive | – | – |
| Oc1ccc(Nc2ccccc2)cc1 | inactive | inactive | – | – |
| CCN(CC)CCN | inactive | inactive | – | – |
| CCCCCCCCCCCCc1ccccc1 | inactive | inactive | – | – |
| Cc1cc(C(C)(C)C)cc(C)c1CC1=NCCN1 | inactive | inactive | – | – |
| O=C(O)c1cc(Cl)cc([N+](=O)[O-])c1Cl | inactive | inactive | – | – |
| CC(=O)[C@H]1CC[C@H]2[C@@H]3CC=C4C[C@@H](O)CC[C@]4(C)[C@H]3CC[C@]12C | inactive | inactive | – | – |
| Nc1ccc(O)c(C(=O)O)c1 | inactive | inactive | – | – |
| C=C1CC/C=C(\C)CC[C@@H]2[C@@H]1CC2(C)C | inactive | inactive | – | – |
